Source: PubChem (Buhrlage Lab, Dana-Farber Cancer Institute and Novartis Institutes for BioMedical Research (Cambridge, Mass))
USP17 block: inhibitors of human USP17 deubiquitinase; Ubiquitin carboxyl-terminal hydrolase 17-like protein 5 (Homo sapiens), A8MUK1; purified USP17, Ub-rhodamine cleavage fluorescence, 3 h; inhibition, % at 50 µM; hit rate 6.5% among 47,000; AID 1645855, 2021
USP10 inh: inhibitors of human USP10 deubiquitinase | Ubiquitin carboxyl-terminal hydrolase 10 (Homo sapiens), Q14694 | purified USP10, Ub-rhodamine fluorescence, 60 min | inhibition, % at 20 µM | hit rate 1.1% among 47,000
USP28 inh: inhibitors of human USP28 deubiquitinase; Ubiquitin carboxyl-terminal hydrolase 28 (Homo sapiens), Q96RU2; purified USP28, Ub-rhodamine cleavage fluorescence, 30 min; inhibition, % at 25 µM; hit rate 3% among 47,000; AID 1645857, 2021
USP30 block: inhibitors of human USP30 deubiquitinase; hit rate 5.3% among 47,000; purified USP30, Ub-rhodamine cleavage fluorescence; inhibition, % at 25 µM; AID 1645860, 2021
USP8 block: inhibitors of human USP8 deubiquitinase | Ubiquitin carboxyl-terminal hydrolase 8 (Homo sapiens), P40818 | purified USP8, Ub-rhodamine cleavage fluorescence, 30 min | inhibition, % at 20 µM | hit rate 4.2% among 47,000 | AID 1645853, 2021
An asterisk follows results filed as active; i = inactive; nt = no result shown. A selection: hits, their analogues and other compounds. The true share with any hit is near 14%. No stated cut-off is given here; in the data, active means inhibition above about 30%; inactive means the rest.

SMILES | USP17 block | USP10 inh | USP28 inh | USP30 block | USP8 block
Cc1ccc2c(c1C)NC(=O)[C@]21N2CCC[C@H]2[C@@H](C(=O)c2cc3ccccc3o2)[C@]12C(=O)Nc1ccccc12 | 44* | -7 | -11 | -18 | 21
Cc1cc(C)c(NC(=O)Cn2c(=O)n(Cc3ccccc3)c(=O)c3nn(C)cc32)c(C)c1 | 68* | 1 | 64* | 85* | 41*
Cc1nc2ccc(NC(=O)COc3ccccc3F)cc2s1 | -7 | 1 | -4 | -10 | 0
O=C(Nc1ccc(F)cc1)Nc1ccccc1OCc1cc(=O)n2ccccc2n1 | 41* | 25 | 31* | 46* | 43*
COc1ccccc1CNCc1c(C(=O)O)n(Cc2ccc(F)cc2Cl)c2cc(C)ccc12 | 20 | 2 | 8 | 18 | -5
CCN1CCc2nc(NC(=O)COc3ccc4ccccc4c3)sc2C1 | -12 | -17 | -4 | -26 | -31
Cc1cc(C)c(NC(=O)Cc2sc(Nc3ccc(C)c(C)c3)nc2O)c(C)c1 | 3 | 35* | 9 | -3 | 67*
CCCCCn1c(Sc2ccc(C)cc2)nc2c1c(=O)[nH]c(=O)n2C | 34* | 9 | 18 | 53* | 15
Cc1ccc(CN2CCC3(COCc4c(C)nc(NCC5CC5)nc43)C2)cc1 (centres undefined) | -17 | -1 | 2 | -26 | -15
Cc1cccc(NC(=O)Nc2nnc(CC(=O)NCc3ccccc3)s2)c1 | 73* | 21 | -5 | 3 | -1
Cc1cnnn1-c1ccc(C(=O)Nc2cccc(Cl)c2)cc1 | 80* | 0 | 23 | 54* | 0
O=C(c1cccc(F)c1)N1CCC(Nc2cccnc2)C1 (centres undefined) | -90 | -4 | -148 | i | 25
CCCc1cc(NCC2CCCO2)n2ncc(-c3ccccc3)c2n1 (centres undefined) | -4 | 2 | -3 | -11 | -4
CCOC(=O)c1noc2nc(C)nc(N3CCN(c4ncccn4)CC3)c12 | 4 | 4 | 19 | 23 | -17
O=C(c1ccccc1)N1CCc2nc(C(=O)N3CCCC3)sc2CC1 | -7 | 0 | 0 | 1 | -38
N#Cc1cccc(NC(=O)Nc2cccn(Cc3ccccc3F)c2=O)c1 | 85* | 71* | 82* | 27 | 94*
Cc1ccccc1NC(=O)CCn1cnc2ccccc2c1=O | -3 | -1 | 1 | -5 | 0
Cn1c(CN2CCCCCC2)nc2cc(NC(=O)c3ccccc3)ccc21 | 51* | -1 | 0 | -67 | 20
CCn1cc(Cn2cc(N)cn2)cn1 | 13 | 1 | -8 | -13 | 73*
Cc1cc(-c2noc(-c3ccoc3C)n2)c2ccccc2n1 | 4 | -4 | 2 | -93 | 37*
C[C@H](NC(=O)C1CCN(C(=O)[C@H](Cc2ccccc2)NC(=O)OC(C)(C)C)CC1)C(=O)NCc1ccc(F)cc1 | -5 | -4 | -3 | 0 | -7
CCN(CC)C(=O)c1nc2c(s1)CCN(C(=O)C(C)C)CC2 | 6 | 0 | 4 | 18 | 23
O=C1CC(c2noc(-c3ccccn3)n2)CN1c1cccc(F)c1 (centres undefined) | 16 | -1 | 16 | 32* | 10
COc1cccc(-n2nnc(C(=O)Nc3ccc(C)c(C)c3)c2C)c1 | 16 | 6 | 58* | 6 | 13
Cc1ccc(N2CCN(CCc3nc4cc(NC(=O)Nc5ccccc5)ccc4n3C)CC2)cc1 | 43* | -1 | -1 | 8 | -3
SMILES | USP17 block | USP10 inh | USP28 inh | USP30 block | USP8 block
CC(C)C(=O)N1CC[C@@H]2CN(Cc3ccncc3)S(=O)(=O)[C@@H]2CC1 | -7 | 1 | -15 | -3 | 0
Cc1cc(C)c2c(n1)sc1c(=O)n(CC(=O)Nc3cccc(Cl)c3)cnc12 | 41* | -1 | -3 | -50 | -4
COc1ccc(Cl)cc1-c1nc(-c2cccnc2)no1 | 35* | -6 | -5 | -13 | -13
O=C(/C=C/c1cccc(C(F)(F)F)c1)c1ccoc1 | 18 | 9 | 5 | 15 | 21
CC(C)N1CCn2c(nc3cc(NC(=O)c4cccnc4)ccc32)C1 | 34* | -12 | 19 | -67 | 32*
O=C1CC(C(=O)Nc2ccc(Cl)cc2Cl)n2ncc(-c3ccccc3)c2N1 (centres undefined) | -7 | 16 | -10 | -10 | -35
CCOc1ccc(C(=O)Oc2ccc(-n3cnnn3)cc2)cc1 | 5 | 18 | -3 | 11 | 33*
O=C(c1ccc2ncsc2c1)N1CCN(c2ccccc2)CC1 | -14 | -3 | nt | nt | -4
CS(=O)(=O)N1CCN(c2ccccc2NC(=O)COc2ccc(Br)cc2)CC1 | 93* | 72* | nt | nt | 92*
Cn1c(CCC(=O)NCc2cc(F)cc(F)c2)nc2ccccc2c1=O | 0 | -1 | -8 | -15 | 15
Cc1cc(=O)[nH]c2cc(-c3ccccc3)nn12 | 11 | -1 | 3 | 38* | 3
CC(=O)Nc1ccc(C(=O)Nc2ncc(C)s2)cc1 | 11 | -1 | 14 | 21 | 2
Cc1ncc(CO)c2cc(C(=O)c3ccc(F)cc3)c(=O)oc12 | -9 | -2 | -8 | -25 | -29
Cn1ccc(CN2CCc3ccccc32)cc1=O | -8 | -1 | -56 | -220 | 51*
COCCN1C(=O)c2ccccc2C(C(=O)NCc2ccccc2OC)C12CCCC2 (centres undefined) | -11 | -3 | -6 | -16 | 6
COc1ccc2c(CNCCC3=CCCCC3)c(C(=O)O)n(Cc3ccc(F)cc3)c2c1 | 16 | 10 | 27 | -24 | 3
O=C(CN1C(=O)[C@@H]2CCCN2c2ncccc21)NC(c1ccccc1)c1ccccc1 | 27 | -9 | -9 | -22 | -2
O=C1Nc2cc3c(cc2Sc2ccccc21)OCCO3 | 67* | 4 | 25 | 60* | -14
CCN(c1ccccc1)S(=O)(=O)c1ccc(N2C(=O)CCS2(=O)=O)cc1C | 25 | 5 | 11 | 8 | 30
Cc1ccc(CNC(=O)Cn2c(C)cc(-c3nnc(C)o3)c2C)cc1 | 30* | -4 | 5 | 7 | -2
Cc1ccc(NC(=O)Cn2cccc2-c2nnc(C3CC3)o2)c(C)c1 | 1 | 0 | -13 | 34* | 0
O=C1N(Cc2ccccn2)C(=O)C2(Cc3ccccc3)CCN(Cc3ccccn3)CCN12 (centres undefined) | 5 | -1 | 2 | 9 | 10
